Screens (PubChem BioAssay)
POLB inh = qHTS Assay for Inhibitors of DNA Polymerase Beta; Pol beta primer extension/strand displacement, fluorescence kinetic; AID 485314, 2010; P06746; Potency, µM (highest dose often 114 µM), actives largely listed as inhibitors; 340,000 compounds, 1.3% hits
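10 nM enzyme + cpd, 15 min RT; start with substrate 50 nM final; read 0 min and after 10 min RT. Corrected, normalized data; 4-parameter Hill curve fit.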
POLI inh = qHTS for Inhibitors of Polymerase Iota. DNA polymerase iota (Homo sapiens), Q9UNA4. Pol iota fluorescent replication assay, 10 min. Potency, µM (top dose mostly 115 µM), most hits filed as inhibitors. 390,000 compounds, 1% hits
Target sequence (Q9UNA4 whole entry, looked up): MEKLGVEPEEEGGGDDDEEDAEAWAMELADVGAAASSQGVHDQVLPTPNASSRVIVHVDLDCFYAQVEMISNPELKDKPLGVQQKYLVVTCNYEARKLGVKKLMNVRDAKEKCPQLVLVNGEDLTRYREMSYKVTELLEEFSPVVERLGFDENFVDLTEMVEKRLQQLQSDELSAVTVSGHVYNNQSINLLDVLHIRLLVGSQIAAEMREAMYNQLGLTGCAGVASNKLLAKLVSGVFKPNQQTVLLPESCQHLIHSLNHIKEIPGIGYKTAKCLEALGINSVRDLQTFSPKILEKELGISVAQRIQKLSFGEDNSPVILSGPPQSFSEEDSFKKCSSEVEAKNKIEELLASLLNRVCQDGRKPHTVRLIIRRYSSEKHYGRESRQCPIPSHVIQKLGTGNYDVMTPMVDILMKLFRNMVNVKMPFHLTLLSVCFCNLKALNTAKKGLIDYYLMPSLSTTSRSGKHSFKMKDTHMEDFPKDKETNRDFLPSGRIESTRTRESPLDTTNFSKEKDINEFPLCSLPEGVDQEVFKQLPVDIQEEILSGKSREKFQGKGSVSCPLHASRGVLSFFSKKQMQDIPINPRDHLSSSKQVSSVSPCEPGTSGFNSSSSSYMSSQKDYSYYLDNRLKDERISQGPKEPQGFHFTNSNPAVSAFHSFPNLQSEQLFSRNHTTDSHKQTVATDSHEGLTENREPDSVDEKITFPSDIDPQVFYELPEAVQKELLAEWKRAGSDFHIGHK
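Pol iota at 10 nM preincubated 15 min with compounds at room temperature; reaction started with fluorescent substrate, 50 nM final. Fluorescence read kinetically at 0 and 10 min; buffer-only wells as negative control.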
WRN helicase inh = qHTS for Inhibitors of WRN Helicase | Potency, µM (top dose mostly 114 µM), most hits filed as inhibitors | WRN helicase unwinding, fluorescent forked duplex, kinetic | AID 651768, 2012 | 360,000 compounds, 0.46% hits; also: nearly all actives have a fitted effect of over 55% in size
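WRN at 20 nM final preincubated with compound 15 min at room temperature; reaction started with 100 nM fluorophore/quencher forked duplex oligonucleotide and 2 mM ATP final. Unwinding followed kinetically by red fluorescence (ex 525, em 598 nm).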
Pol kappa inh = qHTS for Inhibitors of Polymerase Kappa; purified Pol kappa, fluorescent DNA synthesis assay, 10 min; Potency, µM (highest dose often 107 µM), usual class: inhibitors; 400,000 compounds, 0.53% hits; AID 588579, 2011
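Activity was followed as the change in fluorescence between reads at 0 and 10 min after starting the reaction with 50 nM substrate. Beforehand, 10 nM polymerase had been preincubated with compound for 15 min at room temperature.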
Pol eta inh = qHTS for Inhibitors of Polymerase Eta | Potency, µM (top dose mostly 114 µM), actives largely listed as inhibitors | 390,000 compounds, 1.2% hits | recombinant Pol eta, fluorescent DNA replication assay | DNA polymerase eta (Homo sapiens), Q9Y253
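Pol eta (10 nM) was preincubated with compounds for 15 min at room temperature, after which fluorescent replication substrate (50 nM final) was added to start the reaction. Fluorescence was read kinetically at 0 and 10 min.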
FEN1 inh = qHTS Assay for the Inhibitors of Human Flap endonuclease 1 (FEN1); P39748; Recombinant FEN1 flap cleavage, fluorescence, 15 min; Potency, µM (doses to about 114 µM), most hits filed as inhibitors; 390,000 compounds, 0.35% hits; AID 588795, 2011; also: nearly all actives have a fitted effect of over 65% in size
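Enzyme 10 nM, 15 min RT preincubation with compound; start with substrate 50 nM final; reads at 0 and 15 min; qHTS titration, four-parameter Hill fit.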
Numbers stand for hits; [ ] = remark or other dose. A selection: hits, their analogues and other compounds. The true share with any hit is near 2.4%. Calls follow the shape of the dose curve; as a rule, active = well fitted curve in the direction sought with a large enough effect; inconclusive = small, poorly fitted or top-dose-only effect, or another doubt; inactive = no such curve, though single readings can be large; an effect the other way counts as inactive or inconclusive.

Results for Cc1cc2c(n1-c1ccc(C(=O)O)cc1)CCCCC2 ?
POLB inh: 2.51µM

How did N=c1oc2cc(O)ccc2cc1C(=O)Nc1ccc(Cl)cc1 do in these assays?
POLB inh: inactive; POLI inh: inactive; WRN helicase inh: inactive; Pol kappa inh: inactive; Pol eta inh: 79.4µM; FEN1 inh: inactive

Results for COc1cc(C2OCC3C(c4ccc(OC5OC(CO)C(O)C(O)C5O)c(OC)c4)OCC23)ccc1O (centres undefined) ?
POLB inh: inconclusive; POLI inh: 71µM; WRN helicase inh: inactive[11.6 µM]; Pol kappa inh: inconclusive; Pol eta inh: inconclusive; FEN1 inh: inactive

How did Cc1ccc(C)c(NC(=O)C(CC(C)C)N2Cc3ccccc3C2=O)c1 (centres undefined) do in these assays?
POLB inh: inactive; POLI inh: inactive; Pol kappa inh: inactive; Pol eta inh: inactive; FEN1 inh: inactive

What do the screens show for `COc1ccc(C(=O)CSc2nc(C)cc(=O)[nH]2)cc1`?
POLB inh: inactive; POLI inh: inactive; WRN helicase inh: inactive; Pol kappa inh: inactive; Pol eta inh: inactive; FEN1 inh: inactive

How did COc1cc(-c2nc3ccccn3c2/N=C/c2ccccc2)ccc1O do in these assays?
POLB inh: inactive; POLI inh: inconclusive; WRN helicase inh: inactive; Pol kappa inh: inactive; Pol eta inh: inactive; FEN1 inh: inactive

What do the screens show for `COc1ccc(C(=O)COC(=O)c2cccnc2Cl)c(OC)c1`?
POLB inh: 13µM; POLI inh: 40µM; WRN helicase inh: inactive; Pol kappa inh: inconclusive; Pol eta inh: 50µM; FEN1 inh: inactive

How did COc1ccc(C(=O)COC(=O)CNC(=O)C2CCCCC2)c(OC)c1 do in these assays?
POLB inh: 22µM; POLI inh: inconclusive; WRN helicase inh: inactive; Pol kappa inh: inactive; Pol eta inh: inconclusive; FEN1 inh: inactive

What do the screens show for `CCOCCCNC(=O)/C(C#N)=C/c1ccc(C(=O)OC)cc1`?
POLB inh: inactive; POLI inh: inactive; WRN helicase inh: inactive; Pol kappa inh: inactive; Pol eta inh: inactive; FEN1 inh: inactive

Results for COc1ccc(/C=N\NC(=O)c2ccc(=O)[nH]n2)cc1O ?
POLB inh: 13µM; POLI inh: 32µM; WRN helicase inh: inactive[11.6 µM]; Pol kappa inh: inconclusive; Pol eta inh: inactive; FEN1 inh: inactive

How did CCOC(=O)C1=C(O)c2ccccc2C(=O)/C1=C\c1ccc(C)cc1 do in these assays?
POLB inh: inactive; POLI inh: inconclusive; WRN helicase inh: 45µM; Pol kappa inh: inactive; Pol eta inh: inconclusive; FEN1 inh: 50µM

What do the screens show for `CC1(C)c2ccccc2N2CC(=O)N(CC(N)=O)C21C` (centres undefined)?
POLB inh: 44.7µM; POLI inh: inconclusive; WRN helicase inh: 56.2µM; Pol kappa inh: 44.7µM; Pol eta inh: inconclusive; FEN1 inh: 79.4µM

What do the screens show for `Cc1ccc(NC(=O)CN2C(=O)N/C(=C/c3cc(C)n(-c4cccc(C(=O)O)c4)c3C)C2=O)cc1`?
POLB inh: 10µM; POLI inh: 45µM; WRN helicase inh: inconclusive; Pol kappa inh: inconclusive; Pol eta inh: 20µM; FEN1 inh: inactive

Results for O=C(NCCCN1CCCC1=O)c1ccc2c(=O)n(Cc3ccco3)c(=S)[nH]c2c1 ?
POLB inh: 31.6µM; POLI inh: inconclusive; WRN helicase inh: inactive; Pol kappa inh: inactive; Pol eta inh: inactive; FEN1 inh: inactive

What do the screens show for `COc1ccc(N=C2NC(=O)/C(=C\c3ccco3)S2)cc1`?
POLB inh: 20µM; POLI inh: 40µM; WRN helicase inh: inconclusive; Pol kappa inh: inconclusive; Pol eta inh: inconclusive; FEN1 inh: inactive

How did Cc1ccc(C2=NOC(=O)/C2=C\c2ccc(C)o2)cc1 do in these assays?
POLB inh: inactive; POLI inh: inconclusive; WRN helicase inh: inconclusive; Pol kappa inh: inactive; Pol eta inh: 79µM; FEN1 inh: inconclusive

How did CC(C)N1CCc2c(sc(NC(=O)c3nc4ccccc4s3)c2C(N)=O)C1 do in these assays?
POLB inh: inactive; POLI inh: inactive; WRN helicase inh: inactive; Pol kappa inh: inactive; Pol eta inh: inactive; FEN1 inh: inactive

What do the screens show for `COc1ccc(-c2c[n+]3c4n2CCCCC4=C(c2ccc(Br)cc2)C3)cc1`?
POLB inh: 25.1µM; POLI inh: inconclusive; WRN helicase inh: inactive; Pol kappa inh: inactive; Pol eta inh: inactive; FEN1 inh: inactive

How did Cc1c(C(=O)O)sc2nc(/C=C/c3cccc(F)c3)[nH]c(=O)c12 do in these assays?
POLB inh: 45µM; POLI inh: inactive; WRN helicase inh: inactive[11.6 µM]; Pol kappa inh: inactive; Pol eta inh: 79µM; FEN1 inh: inconclusive

Results for COc1ccc2c(c1)c(C(=O)CN(C)C)c(C)n2C ?
POLI inh: inactive; Pol kappa inh: inactive; FEN1 inh: inactive

Results for CCCCN(CC)C(=O)Cc1c(C(=O)O)[nH]c2ccc(Cl)cc12 ?
POLB inh: inactive; POLI inh: inactive; WRN helicase inh: inactive; Pol kappa inh: inactive; Pol eta inh: inactive; FEN1 inh: inactive

What do the screens show for `COc1ccc(Cn2ccc3nc(C)c(C(=O)N4CCN(c5cc(C)ccc5C)CC4)cc3c2=O)cc1`?
POLB inh: inactive; POLI inh: inactive; Pol kappa inh: inactive; Pol eta inh: inactive; FEN1 inh: inactive

Results for Cc1ccc(NC(=O)CSc2ncc(S(=O)(=O)c3ccc(C(C)C)cc3)c(=O)[nH]2)cc1C ?
POLB inh: 20µM; POLI inh: inconclusive; Pol kappa inh: inactive; Pol eta inh: inconclusive; FEN1 inh: inactive

How did CC(C)(C)c1cc(=O)n(-c2ccccc2)[nH]1 do in these assays?
POLB inh: inconclusive; POLI inh: 7.1µM; WRN helicase inh: inactive; Pol kappa inh: inactive; Pol eta inh: inconclusive; FEN1 inh: inactive

Results for O/C(=C\c1nc2ccccc2nc1/C=C(\O)c1ccccc1)c1ccccc1 ?
POLB inh: inactive; POLI inh: inactive; WRN helicase inh: 45µM; Pol kappa inh: inactive; Pol eta inh: inactive; FEN1 inh: inactive

Results for O=C(c1cccs1)c1no[n+]([O-])c1C(=O)c1cccs1 ?
POLB inh: inactive; POLI inh: 25µM; WRN helicase inh: 28µM; Pol kappa inh: inactive; Pol eta inh: inactive; FEN1 inh: inactive

Results for Cc1ccc(CNC(=O)c2ccc(-n3c(C)cc4c3CCCC4)cc2)cc1 ?
POLB inh: inactive; POLI inh: inactive; Pol kappa inh: inactive; Pol eta inh: inactive; FEN1 inh: inactive
